# Data from PubChem BioAssay.
# Where “and” joins values, the source holds several entries; their conditions need not be identical. Equal values may be shown once. Inconclusive results are not listed. Calls of active or inactive are those of the source. Unless noted, no stated cut-off is given here; in the data, active means inhibition above about 80%; inactive means the rest.
# Columns and labels:
# [1] = modifiers of HSF1 nuclear foci, imaging, Selleck Cancer Library (AID 1347162; in the data active means plate-normalised HSF1 focus index below about 0.46); settings: human cells, at 10 µM; SSMD: measured here: HSF1 foci SSMD mean; cell count: measured here: cell number; plate-normalised HSF1 focus index: stronger effect = lower value
# [2] = kinase inhibitors against Plasmodium liver-stage infection, cell-based, known kinase inhibitor set, luminescence, hepatoma host viability (AID 624392; call rule not given here;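 further: infected cells incubated roughly two days before readout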); settings: Plasmodium liver stage in hepatoma cells, luciferase luminescence, concentration not given here; liver cell % of control: measured here: host liver cell viability; parasite % of control: stronger effect = lower value
# [3] = LFS_MB_2R medulloblastoma cell growth inhibition, synergistic combos for chromothripsis tumors, cisplatin combos (AID 1671457); settings: LFS_MB_2R medulloblastoma cells, stronger effect = higher value;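 further: cells exposed to compound for four days before readout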
# [4] = UWB1.289_BRCA1 ovarian cancer growth, cell-based, BGB or cisplatin combinations (AID 1671459); settings: UWB1.289 BRCA1 ovarian carcinoma, drug combinations, stronger effect = higher value
# [5] = human astrocyte viability loss, single and combined drugs, cytotoxicity control for chromothriptic childhood tumor combination screen, cell-based, BGB or cisplatin IC20 combos (AID 1671460); settings: Human astrocytes, drug combinations, stronger effect = higher value;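 further: cells exposed to compounds for 96 hours before viability readout; 0% = vehicle and 100% = killing control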
# [6] = circadian clock period modulators, cell-based, LOPAC library, luminescence reporter (AID 2774; call rule not given here;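 further: values are relative to mean of DMSO wells on each plate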); settings: circadian reporter cells, at 7 µM, actives lie on both sides
# [7] = hESC survival regulators, cell-based (AID 493140; call rule not given here;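 further: cells exposed to compounds for four days before counting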); settings: human embryonic stem cell survival screen; stronger effect = higher value
# [8] = liver-stage malaria parasite growth inhibition, primary screen, cell-based, HepG2, luciferase luminescence, HepG2 viability (AID 624349; in the data active means parasite load remaining mostly below about 12%, no sharp cut-off; inactive means mostly above about 10%;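 further: 100% = mean of DMSO negative control wells on the same plate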); settings: P. berghei liver stage in HepG2, luciferase luminescence, concentration not given here; parasite load remaining: stronger effect = lower value; viability: measured here: HepG2 viability without parasites
# [9] = test system: Hepatitis C virus NS3 helicase; experiment: HCV NS3 helicase inhibitors, primary screen, biochemical, fluorescence polarization, LOPAC1280 library (AID 687035; in the data active means inhibition above about 37%); settings: Purified HCV NS3 helicase, Cy5-dT15 ssDNA binding fluorescence polarization; stronger effect = higher value; concentration not given here
# [10] = Cy5 fluorescence quenching or enhancement artefacts, artefact control for HCV NS3 helicase inhibitor project, biochemical, LOPAC1280 (AID 687037; call rule not given here); settings: Cy5-DNA-NS3h complex fluorescence interference counterscreen
# [11] = phospholipid biosynthesis inhibitors in animal cells, primary screen, cell-based, LOPAC library, screen 4 (AID 1347384; call rule not given here); settings: phospholipid biosynthesis inhibition screen, at 10 µM
# [12] = viability rescue of complex I mutant cybrids, primary screen, cell-based, galactose medium, ATP luminescence (AID 1645843;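 active means z-score of at least 1.8 in each of two replicates, scored against plate mean and spread of sample wells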;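 further: positive z means more ATP and so rescue of galactose-driven cybrid death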); settings: complex I mutant cybrid cells, 72 h, stronger effect = higher value
# [13] = SU-DIPG-VI glioma cell viability, MIPE4.0 library, CellTiter-Glo luminescence, qHTS (AID 1347066; cut-off not given, nearly all actives have AC50 up to about 30 µM;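 further: cells exposed to compound for 48 hours before readout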); settings: CellTiter-Glo ATP luminescence
# [14] = measured here: combination with cisplatin, at 0.5 µM
# [15] = measured here: combination with cisplatin, at 5 µM
# [16] = BGB combination, concentration series, at 5 µM
# [17] = cisplatin combination, concentration series, at 5 µM
# [18] = measured here: combo with BGB IC20, at 0.5 µM
# [19] = measured here: combo with cisplatin IC20, at 0.5 µM
compound,measurement,setting,value
CN(NC(=O)CC(=O)NN(C)C(=S)c1ccccc1)C(=S)c1ccccc1,SSMD,[1],2.56
same,cell count,[1],6990
same,plate-normalised HSF1 focus index,[1],1.13 (inactive)
CCN1CCN(Cc2ccc(NC(=O)c3ccc(C)c(NC(=O)c4cncc(-c5cccs5)c4)c3)cc2C(F)(F)F)CC1,liver cell % of control,[2],83.9%
same,parasite % of control,[2],74.7% (inactive)
CN(C)C/C=C/C(=O)Nc1ccc(C(=O)Nc2cccc(Nc3ncc(Cl)c(-c4c[nH]c5ccccc45)n3)c2)cc1,inhibition,[3]; at 0.5 µM,75.5% (inactive)
same,inhibition,[3]; [14],68.1%
same,inhibition,[3]; [15],91.1%
same,inhibition,[4]; [16],79.9%
same,inhibition,[4]; at 0.5 µM,84.7% (active)
same,inhibition,[4]; [17],86.1%
same,inhibition,[5]; at 0.5 µM,87.2% (active)
same,inhibition,[5]; [18],86.5%
same,inhibition,[5]; [19],83.8%
CC(=O)[C@]1(N)Cc2c(O)c3c(c(O)c2[C@@H](O[C@H]2C[C@H](O)[C@H](O)CO2)C1)C(=O)c1ccccc1C3=O,inhibition,[3]; at 0.5 µM,-4.05% (inactive)
same,inhibition,[3]; [14],-9.33%
same,inhibition,[3]; [15],67%
same,inhibition,[4]; [16],117%
same,inhibition,[4]; at 0.5 µM,13% (inactive)
same,inhibition,[4]; [17],128%
same,inhibition,[5]; at 0.5 µM,25.7% (inactive)
same,inhibition,[5]; [18],27.9%
same,inhibition,[5]; [19],27.1%
N=C1CCCN1Cc1[nH]c(=O)[nH]c(=O)c1Cl,inhibition,[3]; at 0.5 µM,-11.5% (inactive)
same,inhibition,[3]; [14],-21.1%
same,inhibition,[3]; [15],-54.2%
same,inhibition,[4]; [16],3.78%
same,inhibition,[4]; at 0.5 µM,4.18% (inactive)
same,inhibition,[4]; [17],25.3%
same,inhibition,[5]; at 0.5 µM,0.72% (inactive)
same,inhibition,[5]; [18],12.6%
same,inhibition,[5]; [19],-10.8%
CN(CCOc1ccc(C[C@H](Nc2ccccc2C(=O)c2ccccc2)C(=O)O)cc1)c1ccccn1,period change,[6],0.085 h (inactive)
NC1CCC(N[C@@H]2C[C@H]2c2ccccc2)CC1 (some centres not stated),inhibition,[3]; at 0.5 µM,-35.8% (inactive)
same,inhibition,[3]; [14],-40%
same,inhibition,[3]; [15],-27.2%
same,inhibition,[4]; [16],-9.67%
same,inhibition,[4]; at 0.5 µM,0.86% (inactive)
same,inhibition,[4]; [17],21.2%
same,inhibition,[5]; at 0.5 µM,11.2% (inactive)
same,inhibition,[5]; [18],8.8%
same,inhibition,[5]; [19],10.6%
COc1ccc(S(=O)(=O)N(CCO)c2ccccc2CN(C)C/C=C/c2ccc(Cl)cc2)cc1,survival,[7],106 (inactive)
same,parasite load remaining,[8],32.7% (inactive)
same,viability,[8],64.7%
C=C1[C@H](CO)[C@@H](O)C[C@@H]1n1cnc2c(=O)[nH]c(N)nc21,inhibition,[3]; at 0.5 µM,-6.88% (inactive)
same,inhibition,[3]; [14],-11.9%
same,inhibition,[3]; [15],-13.1%
same,inhibition,[4]; [16],-20.8%
same,inhibition,[4]; at 0.5 µM,-14% (inactive)
same,inhibition,[4]; [17],-7.68%
same,inhibition,[5]; at 0.5 µM,-13.6% (inactive)
same,inhibition,[5]; [18],-16.4%
same,inhibition,[5]; [19],-16.1%
COc1ccc(C(=O)C2CCN(CC(=O)N(Cc3nc4c(c(=O)[nH]3)COCC4)CC3CC3)CC2)cc1,inhibition,[3]; at 0.5 µM,-24% (inactive)
same,inhibition,[3]; [14],-29.2%
same,inhibition,[3]; [15],-37.9%
same,inhibition,[4]; [16],1.7%
same,inhibition,[4]; at 0.5 µM,-0.47% (inactive)
same,inhibition,[4]; [17],18.5%
same,inhibition,[5]; at 0.5 µM,48.9% (inactive)
same,inhibition,[5]; [18],45.3%
same,inhibition,[5]; [19],49.7%
CCCc1c(OCCCOc2ccc(OCC(=O)O)cc2)ccc(C(C)=O)c1O,period change,[6],-0.235 h (inactive)
same,inhibition,[9],-1% (inactive)
same,fluorescence ratio (interference),[10],1 (inactive)
same,outcome,[11],inactive
same,z-score,[12],1.51 (inactive)
COc1cc(Nc2ncc(F)c(Nc3ccc4c(n3)NC(=O)C(C)(C)O4)n2)cc(OC)c1OC,SSMD,[1],2.8
same,cell count,[1],7530
same,plate-normalised HSF1 focus index,[1],1.18 (inactive)
c1ccc2c(-c3cnn4cc(-c5ccc(N6CCNCC6)cc5)cnc34)ccnc2c1,SSMD,[1],-18.9
same,cell count,[1],2900
same,plate-normalised HSF1 focus index,[1],0.0271 (active)
Cc1nnc(C(C)C)n1C1CC2CCC(C1)N2CC[C@H](NC(=O)C1CCC(F)(F)CC1)c1ccccc1 (some centres not stated),SSMD,[1],0.747
same,cell count,[1],6250
same,plate-normalised HSF1 focus index,[1],1.04 (inactive)
same,outcome,[11],inactive
CC(=O)Nc1ccc(C(=O)Nc2ccccc2N)cc1,inhibition,[3]; at 0.5 µM,-12.7% (inactive)
same,inhibition,[3]; [14],-6.43%
same,inhibition,[3]; [15],50.6%
same,inhibition,[4]; [16],68.5%
same,inhibition,[4]; at 0.5 µM,-2% (inactive)
same,inhibition,[4]; [17],75.2%
same,inhibition,[5]; at 0.5 µM,17% (inactive)
same,inhibition,[5]; [18],9.55%
same,inhibition,[5]; [19],26.2%
C[C@@H](O)[C@@H]1NC(=O)[C@H](CCCCN)NC(=O)[C@@H](Cc2c[nH]c3ccccc23)NC(=O)[C@H](Cc2ccccc2)NC(=O)[C@@H](NC(=O)[C@H](N)Cc2ccccc2)CSSC[C@@H](C(=O)N[C@H](CO)[C@@H](C)O)NC1=O,parasite load remaining,[8],22.8% (inactive)
same,viability,[8],81.5%
same,z-score,[12],0.6 (inactive)
O=C(NOCC(O)CO)c1ccc(F)c(F)c1Nc1ccc(I)cc1F (configuration not stated),liver cell % of control,[2],81.2% and 75.1% and 63.7%
same,parasite % of control,[2],153% (inactive) and 268% (inactive) and 132% (inactive)
COc1cc(/C=C(\C#N)C(=O)Nc2nnc(C(F)(F)F)s2)ccc1OCc1ccc(C(F)(F)F)cc1C(F)(F)F,inhibition,[9],-5% (inactive)
same,fluorescence ratio (interference),[10],1 (inactive)
same,outcome,[11],inactive
same,z-score,[12],0.35 (inactive)
CC(C)(C(=O)NCC(F)(F)C(F)(F)F)C(=O)N[C@@H]1C(=O)Nc2ccccc2-c2ccccc21,outcome,[13],inactive
same,SSMD,[1],3.83
same,cell count,[1],7550
same,plate-normalised HSF1 focus index,[1],1.24 (inactive)
COc1ccc(CNC(=O)Nc2ncc([N+](=O)[O-])s2)cc1,parasite load remaining,[8],31.3% (inactive)
same,viability,[8],94.6%
same,SSMD,[1],1.38
same,cell count,[1],7050
same,plate-normalised HSF1 focus index,[1],1.08 (inactive)
NS(=O)(=O)OC[C@@H]1C[C@@H](n2ccc3c(N[C@H]4CCc5ccccc54)ncnc32)C[C@@H]1O,outcome,[13],inactive
O=[N+]([O-])c1ccc(-c2nc(-c3ccc(F)cc3)c(-c3ccncc3)[nH]2)cc1,parasite load remaining,[8],29.6% (inactive)
same,viability,[8],67.5%
same,inhibition,[9],1% (inactive)
same,fluorescence ratio (interference),[10],1 (inactive)
same,outcome,[11],inactive
same,z-score,[12],-0.155 (inactive)
